Source: PubChem BioAssay
Rows were chosen to be rich in hits. Some 1.1% of all compounds tested hit in one or more screens of this group.
HTR5A ag ctr: HTR5A agonists in luminescence cell assay, primary screen, counter-screen for OPRM1-OPRD1 heterodimer agonist project, full-deck HTS | 5-hydroxytryptamine receptor 5A (Homo sapiens), P47898 | cell-based | activation, % at 9.3 µM | hit rate 0.61% among 340,000; in the data active means activation mostly above about 9.5%, no sharp cut-off; inactive means mostly below about 7.6%;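 further: 0% = cells with vehicle only and 100% = reference agonist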
Target sequence (P47898 whole entry, looked up): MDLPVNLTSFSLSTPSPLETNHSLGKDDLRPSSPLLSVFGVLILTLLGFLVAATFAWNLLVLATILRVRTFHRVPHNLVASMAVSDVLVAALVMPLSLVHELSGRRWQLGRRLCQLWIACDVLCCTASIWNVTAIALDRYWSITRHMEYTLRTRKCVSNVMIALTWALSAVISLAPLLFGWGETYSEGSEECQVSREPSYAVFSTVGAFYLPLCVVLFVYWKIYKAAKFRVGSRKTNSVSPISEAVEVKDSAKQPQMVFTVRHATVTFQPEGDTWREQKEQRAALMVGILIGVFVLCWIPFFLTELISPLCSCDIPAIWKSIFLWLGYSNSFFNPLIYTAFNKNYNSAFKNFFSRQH
OPRM1-OPRD1 inv: inverse agonists of MOR-DOR heterodimerization, primary screen, cell-based, luminescence. hit rate 0.21% among 340,000. Mu-type opioid receptor (Homo sapiens) + Delta-type opioid receptor (Homo sapiens), …. cell-based MOR-DOR heterodimer luminescence, inverse agonism. inhibition, % at 9.3 µM; in the data active means inhibition above about 22%, passing the limit was not always enough;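 further: 0% = cells with DMSO and 100% = wells without cells with DMSO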
OPRM1-OPRD1 ag: agonists of OPRM1-OPRD1 heterodimerization, primary screen, cell-based, luminescence; Mu-type opioid receptor (Homo sapiens) + Delta-type opioid receptor (Homo sapiens), …; cells; activation, % at 9.3 µM; hit rate 0.3% among 340,000; in the data active means activation above about 18%;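 further: 0% = vehicle-treated cells and 100% = reference agonist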
HTR5A inv ctr: HTR5A inverse agonists in luminescence cell assay, primary screen, counter-screen for OPRM1-OPRD1 heterodimer inverse agonist project, full-deck HTS; 5-hydroxytryptamine receptor 5A (Homo sapiens), P47898; HTR5A cell line, inverse agonism; inhibition, % at 9.3 µM; hit rate 0.083% among 340,000; AID 504634, 2011; in the data active means inhibition mostly above about 23%, no sharp cut-off; inactive means mostly below about 18%;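 further: 0% = cells with DMSO and 100% = no-cell wells with DMSO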
MOR-DOR inv conf: inverse agonists of MOR-DOR heterodimerization, confirmation, cell-based, luminescence. shares compounds with OPRM1-OPRD1 inv. cells expressing OPRM1/OPRD1 heterodimer. inhibition, % at 9.3 µM. hit rate 20% among 580; in the data active means inhibition above about 32%;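 further: 0% = cells with DMSO and 100% = wells lacking cells with DMSO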
HTR5A inv ctr2: HTR5A inverse agonists, counter-screen for OPRM1-OPRD1 inverse agonist project, cell-based, luminescence. shares compounds with OPRM1-OPRD1 inv. HTR5A-expressing cells, inverse agonism. inhibition, % at 9.3 µM. 580 tested, under 10 active; call rule not given here;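 further: 0% = cells with DMSO and 100% = no-cell wells with DMSO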
* = called active by the depositor; i = inactive; . = no result given.

SMILES	HTR5A ag ctr	OPRM1-OPRD1 inv	OPRM1-OPRD1 ag	HTR5A inv ctr	MOR-DOR inv conf	HTR5A inv ctr2
CCOC(=O)c1c(CSC(=N)N)n(C)c2cc(Br)c(OC(C)=O)cc12	4.3	5.8	-1.2	15.9	.	.
CC1=C/C(=C(/c2ccc(O)c(C)c2)c2ccccc2S(=O)(=O)O)C=CC1=O	-5.4	29.2*	-7.1	15.0	i	-9.3
CCC(OC(=O)CN1C(=O)C(=O)c2ccccc21)C(=O)Nc1ccccc1OC (stereo not given)	-7.9	49.5*	-6.1	23.4*	3.2	-7.1
O=C1Nc2ccc(Br)cc2C1=C1CCCCC1	-1.4	-4.1	0.8	5.2	.	.
O=C(COC(=O)c1cc2ccccc2oc1=O)c1cccc([N+](=O)[O-])c1	-1.7	47.3*	-9.2	13.0	46.3*	19.2
Cc1ccccc1OCCCN1C(=O)C(=O)c2cccc(C)c21	2.9	49.6*	-9.6	-8.2	i	-2.3
Cc1ccc2oc(/N=C(\N)NC(=O)C(C)(C)C)nc2c1	-9.4	44.6*	-8.7	14.2	18.8	-10.8
COc1ccc(NC(=O)CN(C)CC(=O)NCC(=O)Nc2ccc(F)cc2)cc1	1.9	2.8	-0.4	-15.6	.	.
CCOC(=O)c1sc(N(Cc2ccccc2)C(=O)COC(=O)c2ccccc2O)nc1C	2.5	1.4	-0.2	-6.7	.	.
COc1cc(OC)cc(C(=O)NNC(=S)Nc2ccc(S(N)(=O)=O)cc2)c1	3.8	34.0*	-7.0	-16.2	-1.6	-7.4
CCc1ccc(NC(=O)CSc2nc3ccccc3c(=O)n2CCCN2CCC(C)CC2)cc1	-0.6	-9.7	2.0	-25.7	.	.
O=C(CNS(=O)(=O)c1ccccc1)OCC(=O)c1cccc([N+](=O)[O-])c1	-7.7	61.3*	-11.6	13.8	17.4	5.2
CCN(C(=O)N1CCOCC1)c1ccccc1C	1.8	13.3	-2.6	11.7	.	.
O=C(Cn1ccc2ccccc2c1=O)NCC(=O)N1CCN(c2ccccc2F)CC1	4.9	10.2	-1.6	-5.0	.	.
CCCCNC(=O)O[C@@H]1C[C@H]2CCCC(=O)N3CC[C@@H](C1)[C@@H]23	2.0	15.2	-2.7	-7.2	.	.
COC(=O)c1cc(OC)nc2ccc(Br)cc12	-0.8	2.4	-0.5	-21.8	.	.
COc1cc(/C=C2\COC/C(=C\c3ccc(O)c(OC)c3)C2=O)ccc1O	-7.1	2.9	-0.6	16.1	.	.
O=C(Cc1ccc(F)cc1)OCC(=O)c1cc2ccccc2o1	-5.7	47.5*	-8.3	10.3	-115.8	-12.2
COCCN(C(=O)CSc1nnc(-c2ccccc2F)n1N)c1c(N)n(Cc2ccccc2)c(=O)[nH]c1=O	8.3	28.8*	-7.1	-21.2	-28.1	4.8
O=C(Oc1cccc2c(O)cccc12)c1ccco1	-3.4	-26.0	5.4	12.7	.	.
COC(=O)CC1C(=O)NCCN1C(=O)c1cc([N+](=O)[O-])ccc1Cl (stereo not given)	8.1	10.7	-2.3	-30.1	.	.
O=C(COC(=O)c1cnccn1)c1cccc([N+](=O)[O-])c1	-7.9	65.5*	-12.3	-2.1	-254.2	-45.5
Cc1ccc(C(=O)OCC(=O)NC2CC2)cc1S(=O)(=O)N1CCOCC1	-0.8	5.8	-1.6	-4.9	.	.
ON(CCc1ccncc1)Cc1ccccc1	-1.1	44.0*	-8.3	3.9	4.4	-22.0
Cc1cccc(NC(=S)N2CCC(NC(=O)c3cccc(F)c3)CC2)c1	2.5	1.1	-0.2	-26.3	.	.
SMILES	HTR5A ag ctr	OPRM1-OPRD1 inv	OPRM1-OPRD1 ag	HTR5A inv ctr	MOR-DOR inv conf	HTR5A inv ctr2
NNc1nc(Nc2ccc([N+](=O)[O-])cc2)nc(N2CCCCCC2)n1	-3.4	19.1	-3.7	16.0	.	.
Cc1ccc(NNC(=O)C(=O)N2CCCCC2)cc1	-0.8	27.9*	-5.4	2.8	3.3	-5.8
C=CCN(CC(O)c1cccc([N+](=O)[O-])c1)C(C)CCc1ccccc1 (stereo not given)	6.3	-36.9	7.0	-19.7	.	.
CC(=O)N(/N=C1\Sc2ccccc2C1=O)c1cccc(C)c1	-14.1	53.3*	-10.8	30.9	44.4*	-6.7
Cc1ccc(OCC(=O)Nc2ccc(N3CCN(C(=O)c4ccco4)CC3)cc2)cc1	0.8	7.2	-1.6	-2.1	.	.
Cn1nnc(NC(=S)NC(=O)c2cccc3c(Br)cccc23)n1	-4.4	33.1*	-6.2	17.8	-4.3	-4.9
CC(C)(C)c1cc(CCC(=O)N2CCC2)cc(C(C)(C)C)c1O	-1.8	-2.7	0.7	4.6	.	.
O=[N+]([O-])c1ccc(O)c(C=NNc2ccc(S(=O)(=O)O)cc2)c1	-3.8	31.2*	-6.2	14.7	-84.9	-11.8
COc1ccc(-c2csc3ncnc(N4CCN(c5cccc(C)c5C)CC4)c23)cc1	0.6	40.0*	-7.4	-7.4	-175.8	-10.6
c1ccc(-c2ccc(CN3C[C@@H]4C(c5ccccc5)C5(c6cccnc6)CC4(C5)[C@H]3c3ccccc3)cc2)cc1 (stereo not given in full)	2.8	-1.5	0.3	-22.3	.	.
COc1ccc(CN2C(=O)CNC2=S)cc1	-2.8	17.4	-3.9	10.4	.	.
COc1ccc2[nH]cc(CCNC(C)=O)c2c1	2.9	6.3	-1.2	-10.5	.	.
Cc1c(N=C2C(=O)Nc3ccccc32)c(=O)n(-c2ccccc2)n1C	-6.2	52.1*	-10.1	17.5	41.7*	23.0
O=C(CC1(O)C(=O)Nc2ccccc21)c1cccnc1 (stereo not given)	0.2	52.1*	-9.1	5.1	-41.2	-3.5
O=C(Cc1ccccc1)OCC(=O)c1cccc([N+](=O)[O-])c1	-0.2	52.2*	-12.7	0.7	28.6	8.5
CC1CCN(C(=O)c2[nH]cnc2C(=O)Nc2ccon2)CC1	-2.4	2.0	-0.4	-9.0	.	.
Cc1cccnc1CCNC(=O)c1ccc(OC2CCN(Cc3ccccn3)CC2)cc1	0.0	3.9	-0.6	0.1	.	.
OC(CNC1Cc2ccccc2C1)COc1ccc(Cl)cc1 (stereo not given)	-3.6	-8.8	1.8	-13.9	.	.
CC1=CC(C)(C)NC(=S)N1c1ccc(N(C)C)cc1	1.5	7.6	-1.7	-5.8	.	.
Cc1ccc(C2C(C(=O)c3cc4ccccc4o3)=C(O)C(=O)N2CCN2CCOCC2)o1 (stereo not given)	-0.3	41.6*	-6.7	-5.1	-351.1	-19.5
Cc1cc(C(=O)N/N=C/c2cc(Br)cc([N+](=O)[O-])c2O)c2ccccc2n1	-3.2	22.0*	-3.9	10.8	-0.9	6.8
COc1ccc(C2=NN(CN3C(=O)C(=O)c4ccccc43)C(c3ccc(C)cc3)C2)cc1 (stereo not given)	-2.4	47.0*	-9.3	7.5	16.4	7.5
Cc1cc(C(=O)OCC(=O)c2ccc(Cl)c([N+](=O)[O-])c2)c2cccc(C)c2n1	-1.9	34.4*	-6.8	2.6	-40.4	-8.7
